Only some compounds are listed: those with a hit (about 2.4% of all), similar ones and a draw of the others.
GLP-1R inv ag – inverse agonists of human GLP-1 receptor; P43220; HEK293 GLP-1R CRE-luciferase, luminescence, 24 h; GLP-1R form is constitutively active; Potency, µM (series often up to 38.3 µM), for the others: top-dose activity change, negative = inhibition, hits mostly inhibitors; hit rate 1.6% among 410,000; AID 624417; further: potency means the concentration at half of the fitted maximal effect; on the % scale 0 is the no-effect control and ±100 the full control effect; nearly all actives have a fitted effect of over 55% in size
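Using stably transfected HEK293 (constitutively active GLP-1R, cAMP-luciferase reporter), compounds were incubated 24 hr and luciferase measured by luminescence.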
TRHR enhancer – allosterically enhances the human TRH receptor | P34981 | TRHR cells, fluo-8 calcium fluorescence, EC20 TRH enhancement | enhancement, % at 2 µM | hit rate 0.66% among 360,000; in the data active means enhancement above about 30%; further: 0% is about no effect
Target sequence (P34981 whole entry, looked up): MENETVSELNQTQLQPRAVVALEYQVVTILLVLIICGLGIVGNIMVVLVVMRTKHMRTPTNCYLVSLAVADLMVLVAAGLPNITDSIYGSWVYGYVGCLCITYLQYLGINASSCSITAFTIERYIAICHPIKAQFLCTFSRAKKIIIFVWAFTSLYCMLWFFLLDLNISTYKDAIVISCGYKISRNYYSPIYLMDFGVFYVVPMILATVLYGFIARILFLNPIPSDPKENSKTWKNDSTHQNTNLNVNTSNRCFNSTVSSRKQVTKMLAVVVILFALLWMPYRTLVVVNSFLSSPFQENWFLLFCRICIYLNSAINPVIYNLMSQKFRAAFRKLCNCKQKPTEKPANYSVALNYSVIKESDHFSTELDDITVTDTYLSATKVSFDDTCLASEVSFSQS
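Enhancer read-out: after compound pinning and an initial kinetic agonist-mode read, an EC20 of TRH (10 nM final) was injected and fluo-8 calcium signal (Ex 480/Em 530) followed at 1 s/cycle for 100 cycles in TRHR-expressing cells.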
TRHR ag – agonists of human TRH receptor. hit rate 0.18% among 360,000. TRHR cells, calcium flux fluo-8, FDSS agonist mode. activation, % at 2 µM; in the data active means activation above about 30%; further: 0% is about no effect
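Steps: seed TRHR cells overnight; add fluo-8 no-wash Ca dye, RT 30 min–1.5 h; record 10 s baseline; pin-transfer compounds; monitor fluorescence 1 cycle/s for the agonist window. Calcium increases flag candidate agonists.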
HEK293 tox – cytotoxic in the GLP-1 receptor inverse agonist counter-screen; HEK293 cAMP-luciferase reporter cells, luminescence, 24 h; hit rate 0.13% among 410,000; Potency, µM (series often up to 38.3 µM), without a hit: at the top dose activity change, negative = inhibition, hits mostly inhibitors; AID 624418;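 further: loss of luciferase light is scored as toxicity; potency means the concentration at half of the fitted maximal effect; on the % scale 0 is the no-effect control and ±100 the full control effect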
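Luminescence readout: signal drop marks cytotoxicity. Plated cells grew 12 h at 37 °C, 5% CO2, received 23 nL compound for 24 h, then got luciferase reagent, read after 12 min at RT.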
PTHR1 agonist – agonists of human PTHR1 parathyroid hormone receptor. Potency, µM (series often up to 115 µM), inactives show at the top dose activation, most hits filed as activators. hit rate 0.075% among 410,000. HEK293 GP2 PTHR1 cells, GloSensor cAMP luminescence, 1 h; further: potency means the concentration at half of the fitted maximal effect; nearly all actives have a fitted effect of over 55% in size
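HEK-293-derived GP2 cells expressing PTHR1 and a GloSensor cAMP reporter, 3,000/well, plated overnight, given luciferin plus IBMX (each 0.5 mM as added) for 1 h at 37 °C, then compound for 1 h at 37 °C. Luminescence was read after 15 min at room temperature.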
GLP1R ag – activates the human GLP-1 receptor; P43220; HEK293 GLP-1R CRE-luciferase, luminescence, 4-6 h; cells express a hypersensitive GLP-1R form; hit rate 0.007% among 380,000; Potency, µM (top dose mostly 45.6 µM), for inactives: at the top dose activation, most hits filed as activators; further: potency means the concentration at half of the fitted maximal effect; % of control where 0% means no effect
Numbers without * were called inactive; i = inactive; ? = inconclusive; . = not tested or not shown; [ ] = dose if it differs, or a comment. Unless noted, the call rests on the fitted dose curve; in most records, active means well fitted curve in the direction sought with a large enough effect; inconclusive means small, poorly fitted or top-dose-only effect, or another doubt; inactive means no such curve, though single readings can be large; an effect the other way counts as inactive or inconclusive.

SMILES | GLP-1R inv ag | TRHR enhancer | TRHR ag | HEK293 tox | PTHR1 agonist | GLP1R ag
O=C1C2C3C=CC(C3)C2C(=O)N1c1ccc(N2CCN(c3ccccn3)CC2)c([N+](=O)[O-])c1 (configuration not stated) | 2.82µM* | 1.6 | 0.4 | -48.8% | -30.3% | 5.6%
CCCn1c(CNC(=O)c2ccccc2)nc2ccccc21 | -4.4% | -4.1 | -0.1 | -5.7% | i | -5.3%
COC(=O)c1cc(NC(=O)CC2SC(=Nc3ccccc3)N(CCc3c[nH]c4ccccc34)C2=O)cc(C(=O)OC)c1 (configuration not stated) | 4.47µM* | -2.9 | 0.4 | ? | i | -13.5%
C=CCn1nc([N+](=O)[O-])nc1Sc1cccc2cccnc12 | ? | 7.9 | -0.7 | 2.82µM* | i | -20.6%
O=C(CCS(=O)(=O)c1ccccc1)Nc1nc(-c2ccc(F)cc2)cs1 | ? | -12.4 | 3.4 | ? | -91.9% | -3.4%
COC(=O)c1ccccc1NC(=O)Nc1ccc(C(=O)N2CCCC2)cc1 | ? | 2.5 | 0.6 | -12.1% | -9.1%[57.5 µM] | -10.2%
Cc1cccc(C(=O)NC(=S)Nc2ccc(S(=O)(=O)N(C)c3ccccc3)cc2)c1 | ? | -4.7 | 0.1 | -1.8% | -8.4% | 2.9%
O=C(NC1CCCCC1)C(c1ccc(C(F)(F)F)cc1)n1c(=O)c(-c2cc3ccccc3[nH]2)nc2ccccc21 (configuration not stated) | 2.51µM* | . | . | i | i | .
C=CCN1C(=O)/C(=C/c2ccc(N(C)C)cc2)S/C1=N\c1nnc(CC)s1 | . | 6.6 | 52.7* | . | . | .
CCN(CC)S(=O)(=O)c1cccc(C(=O)Nc2nc3cc4c(cc3s2)OCCO4)c1 | 11.2µM* | 1.2 | 0.0 | -29.1% | -29.7%[57.5 µM] | -9.9%
Cc1ccc2nc(-c3ccc(NC(=O)C(F)(F)F)cc3)sc2c1 | ? | 10.2 | -0.9 | -3.0% | -19.0% | -3.9%
CCN(Cc1ccc(C#CCCO)cc1)CC1CCCN(CCc2cccc(F)c2)C1 (configuration not stated) | 10µM* | 6.6 | 0.5 | -23.6% | 4.4% | 0.5%
CCc1ccc(OCc2nnc(SCC(=O)NCC3CCCO3)n2C)cc1 (configuration not stated) | 29.5% | 2.5 | -0.3 | -11.6% | i | 10.9%
c1ccc(-n2cc(CN3CCCC(CN4CCCC4)C3)c(-c3ccc4c(c3)OCO4)n2)cc1 (configuration not stated) | 10µM* | 8.1 | 0.7 | ? | 8.4% | 16.1%
CCOc1ccc2[nH]c(=O)c(CN(CCN3CCOCC3)Cc3nnnn3C(C)(C)CC)cc2c1 | 0.0% | 30.2* | 0.2 | 2.5% | 21.8%[57.5 µM] | 7.8%
COC(=O)c1cccc(Nc2c3c(nc4ccccc24)CCC3)c1 | 7.94µM* | 10.1 | -0.7 | ? | -31.1% | 13.8%
O=C(CC1SC(=Nc2ccc(OC(F)F)cc2)N(CCC2=CCCCC2)C1=O)Nc1ccccc1F (configuration not stated) | ? | 4.3 | 1.9 | ? | i | -8.6%
CCOC(=O)CC1C(=O)NCCN1C(=O)c1ccc(C)cc1 (configuration not stated) | 2.8% | 2.6 | -0.3 | 0.7% | i | -11.1%
O=C(CSc1cccc[n+]1[O-])c1cc(Cl)ccc1Cl | ? | 20.5 | -0.9 | 0.891µM* | i | 7.1%
CCCNC(=O)c1ccc2c(c1)C1C3CCC(C3)C1C(c1ccccc1)N2 (configuration not stated) | ? | -17.7 | 1.7 | -21.0% | 7.9%[57.5 µM] | -3.8%
CCCn1c(=O)sc2cc(NC(=O)c3ccc(OC)c(Br)c3)ccc21 | 10µM* | 4.6 | -0.2 | -30.9% | -40.1% | 0.9%
O=C(CC1C[C@H](C(=O)N2CCCCC2)[C@@]2(CCc3ccccc3)c3[nH]c4ccccc4c3CCN2C1=O)NCc1ccco1 (some centres not stated) | 3.2% | . | . | -0.2% | -24.6% | -3.9%
Cc1nn(Cc2cccc(C(=O)NC34CC5CC(CC(C5)C3)C4)c2)c(C)c1Br | 2.82µM* | -5.6 | 0.3 | 5.2% | -10.1%[57.5 µM] | 2.1%
O=C1CC(c2ccc(F)cc2)Cc2nc(N3CCOCC3)ncc21 (configuration not stated) | 6.7% | -6.6 | -0.4 | 0.6% | 17.7% | 3.6%
O=C(NCC(c1ccco1)N1CCc2ccccc2C1)c1ccc(F)cc1 (configuration not stated) | ? | -1.0 | -0.1 | -10.3% | i | 0.9%

Compound activity: PubChem, National Center for Advancing Translational Sciences (NCATS)
